# Vif inh: HIV Vif inhibition; HEK293T cells, Vif self-association by quenched fluorescence, imaging, 24 h; inhibition, % at 7.49 µM; 0.35% of 340,000 active; AID 602346; in the data active = inhibition above about 50%, passing the limit was not always enough
# CaV13 FRET inh: Primary screen for inhibitors of IQ motif and Ca2+-dependent inactivation inhibitor domain binding in CACNA1D, Förster resonance energy transfer in living cells, …. inhibition, % at 12.3 µM. 0.098% of 340,000 active. AID 743397. HEK cells, CFP/YFP FRET ICDI-IQ, plate reader, 10 min; percent FRET-ratio fall versus neutral wells;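 active = mean replicate inhibition of at least 30% and at least 1% of replicates passing that level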;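 note: 0% = median of the neutral control wells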
# Glyco luc inh: N-linked glycosylation inhibition; reporter increase, % at 12.5 µM; D54 ERlucT glycosylation luciferase reporter, 24 h; percent of 100 nM tunicamycin response; AID 588692; 0.23% of 360,000 active;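 active = mean luciferase reporter signal, scaled so untreated is 0 and the glycosylation-blocking control 100, at or above a set limit in every replicate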;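 note: luciferase carries N-glycosylation sites so blocking glycosylation raises the light; 0% = median of neutral control wells and 100% = median of 100 nM tunicamycin wells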
# Pemphigus Ab inh: blocks pemphigus antibody binding to human desmoglein-3. DSG3-coupled beads, scFv-anti-DSG3-GFP binding, flow cytometry; hits give low values. AID 588358. 0.48% of 310,000 active. binding (percent of control), % at 10 µM. P32926;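 active = binding more than 3 SD below its plate's average and above zero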;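 note: hits lower antibody fragment binding to DSG3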
# NSD2 HMT inh: inhibitors of human histone methyltransferase NSD2; NSD2 peptide methylation, AlphaScreen, 120 min; inhibition, % at 12.5 µM; 0.54% of 310,000 active
# ATG4B inh: inhibitors of human ATG4B cysteine protease. Q9Y4P1. AID 504462. 0.51% of 340,000 active. ATG4B cleavage of LC3-PLA2, NBD-HPC fluorescence, 1 h. inhibition, % at 8.33 µM; in the data active = inhibition above about 40%
# Target sequence (Q9Y4P1 whole entry, looked up): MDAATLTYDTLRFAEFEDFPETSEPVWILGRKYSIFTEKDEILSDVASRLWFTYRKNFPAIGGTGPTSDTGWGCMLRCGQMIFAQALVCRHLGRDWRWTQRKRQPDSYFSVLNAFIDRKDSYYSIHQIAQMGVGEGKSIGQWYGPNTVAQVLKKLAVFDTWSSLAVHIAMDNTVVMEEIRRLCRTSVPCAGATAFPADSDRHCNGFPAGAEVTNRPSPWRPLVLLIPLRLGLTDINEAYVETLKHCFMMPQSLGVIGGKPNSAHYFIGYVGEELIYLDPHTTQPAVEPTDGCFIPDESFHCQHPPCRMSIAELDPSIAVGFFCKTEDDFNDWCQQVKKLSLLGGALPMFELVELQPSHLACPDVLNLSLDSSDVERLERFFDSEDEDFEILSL
# ATG4B conf: confirmation of human ATG4B inhibitors; shares compounds with ATG4B inh; ATG4B protease fluorescent substrate cleavage assay; inhibition, % at 8.33 µM; 92% of 320 active; in the data active = inhibition above about 39%
# PLA2 ctr: PLA2 (human) inhibition in ATG4B counter-screen; shares compounds with ATG4B inh; purified PLA2, NBD-C6-HPC fluorescence, 45 min; inhibition, % at 8.33 µM; 66% of 1,600 active; AID 588402
# Target sequence (P04054 whole entry, looked up): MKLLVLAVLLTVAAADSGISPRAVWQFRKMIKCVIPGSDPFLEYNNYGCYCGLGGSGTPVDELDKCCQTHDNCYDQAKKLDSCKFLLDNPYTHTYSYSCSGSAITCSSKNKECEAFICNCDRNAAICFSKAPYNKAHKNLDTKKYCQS
# Starred values were filed as active, the others as inactive; nt = not tested or not shown. Sampled rows, rich in hits. Any-hit rate of the full collection: about 1.9%. Cut-off read from the data, not from the text of the source, unless noted: active = inhibition above about 50%; inactive = the rest.
SMILES,Vif inh,CaV13 FRET inh,Glyco luc inh,Pemphigus Ab inh,NSD2 HMT inh,ATG4B inh,PLA2 ctr,others
O=C(Cn1ncc2c([nH]c3ccccc32)c1=O)N1CCCCC1,2.2,-2.4,-0.5,106.0,-2.6,0.6,nt,
CCC(C)[C@H](Nc1nc(-c2ccccc2)nc2c1oc1ccccc12)C(=O)O (stereo partly drawn),-3.1,-4.9,-0.4,106.3,1.1,44.1*,54.4*,
COc1cc2c(cc1OC)/C(=C/C(=O)c1cccc([N+](=O)[O-])c1)NCC2,-2.3,-4.5,-0.8,102.1,7.4,-8.8,nt,
CCOC(=O)N/N=C/c1cn(CCCOc2ccc(C)cc2)c2ccccc12,5.3,-3.2,-5.2,-31.3*,-4.7,41.1*,29.4,
CC(C)c1ccc(NC2CCCN(C(=O)c3cnn(C(C)C)c3)C2)cc1 (stereo not drawn),nt,nt,1.8,108.4,-0.2,44.9*,48.9,ATG4B conf=53.0*
CCc1ccc(N2C(=O)CN(Cc3cccs3)C2=S)cc1,5.1,0.2,0.1,nt,-0.9,64.8*,81.3*,
O=C(CNc1cccc2ccccc12)N/N=C/c1ccc[nH]1,-5.5,-2.9,2.2,nt,8.6,-4.1,nt,
COc1ccc(N)c2c1C(=O)c1ccccc1C2=O,-0.1,-7.2,11.9,125.2,nt,7.5,nt,
O=C(CCC(=O)N1CCN(c2ccccc2F)CC1)N1CCN(c2ccc(F)cc2)CC1,-4.1,-4.4,-0.8,115.0,1.7,5.1,nt,
O=C1c2ccccc2C(=O)N1CCCc1c[nH]c2ccc(Cl)cc12,2.8,-8.3,-4.8,99.0,-1.6,53.4*,49.9,
Fc1ccc2c(c1)C(c1ccc(N3CCOCC3)cc1)=NNC(c1cccs1)=N2,-6.4,nt,-3.3,114.6,3.0,65.1*,70.4*,
O=C(Nc1ccc(C(=O)N2CCN(c3ccccc3F)CC2)cc1)C1=CSCCO1,-5.0,-4.6,-3.2,100.0,3.2,-6.6,nt,
Cc1cccc(C)c1OCc1cc(C(=O)NCc2ccc(Cl)s2)no1,-3.4,-5.8,-0.1,101.4,-3.4,60.7*,67.0*,
CCCCCCCCCCCCCCCCn1cc[n+](C)c1,-0.2,-4.0,-17.3,115.5,-4.3,48.5*,37.8,ATG4B conf=49.9*
O=C1NN(c2ccccc2)C(=O)/C1=C/c1ccc(Sc2cccc3ccccc23)o1,-2.6,-2.8,3.2,nt,8.6,43.7*,31.8,ATG4B conf=50.8*
Cc1nc2c(ccc3c2ccc2nc(C)sc23)s1,nt,-0.6,nt,nt,3.7,-1.9,nt,
O=[N+]([O-])c1ccc(Cl)cc1N/N=C/c1ccncc1,12.0,-2.6,0.4,110.0,5.5,1.6,nt,
COC(=O)C1=C(C(=O)OC)[C@@H]2Nc3ccccc3[C@@]23C[C@@H](C(=O)OC)N(C(=O)c2ccc(Br)cc2)C3=N1,nt,nt,nt,nt,nt,-3.4,nt,
Cc1nc(CN(C)Cc2nc(Cc3cccc(F)c3)no2)cs1,-1.0,-3.9,0.1,103.0,-1.6,3.4,nt,
Cc1ccccc1CN(c1ccc(C(=O)N/N=C/c2ccc(OCC(N)=O)cc2)cc1)S(C)(=O)=O,nt,-2.6,-2.8,92.8,-0.4,45.5*,47.0,
Cc1cccc2cc(C(c3nnnn3C3CCCC3)N3CCOCC3)c(=O)[nH]c12 (stereo not drawn),-15.9,-8.0,1.8,100.0,0.0,-1.5,nt,
O=C(NCc1ccncc1)C1CCN(S(=O)(=O)c2cc(Cl)ccc2Cl)CC1,14.6,-3.5,2.5,96.6,-3.6,-5.5,nt,
CCOC(=O)c1c(COc2ccccc2)oc2ccc(O)cc12,nt,nt,nt,nt,nt,-10.8,nt,
Cc1cc(NC(=O)CSc2nc3c(sc4ccccc43)c(=O)n2CCc2ccccc2)n[nH]1,8.2,-5.6,-5.9,92.3,-1.3,-2.7,nt,
Clc1ccccc1Nc1ncnc2c1nnn2Cc1ccccc1,nt,-6.8,2.9,94.3,-2.2,56.1*,57.5*,
SMILES,Vif inh,CaV13 FRET inh,Glyco luc inh,Pemphigus Ab inh,NSD2 HMT inh,ATG4B inh,PLA2 ctr,others
CCc1cn(C2CC(O)C(CO)O2)c(=O)[nH]c1=O (stereo not drawn),-4.6,-2.2,2.3,nt,0.0,0.2,nt,
N#Cc1ccc(OCc2nnc(SCC(=O)c3ccccc3)n2-c2ccccc2)cc1,8.0,nt,-5.8,102.9,3.5,46.1*,56.7*,
COc1ccc(C2=NOC(Cn3nc(C(=O)NCc4cccc(Br)c4)cc3-c3ccccc3)C2)cc1 (stereo not drawn),-1.3,-10.3,-9.4,102.7,nt,53.2*,59.5*,
NC(=O)c1ncn([C@@H]2O[C@H](CNCc3ccccc3OCc3ccc(Cl)cc3Cl)[C@@H](O)[C@H]2O)n1,-3.0,-6.2,1.6,99.9,nt,-9.5,nt,
COc1ccc(N(CC(=O)Nc2ccc(OC)c(Cl)c2)S(=O)(=O)c2c(C)noc2C)cc1,-0.9,-5.3,-0.9,102.1,-2.0,0.8,nt,
O=C(CSc1nnc(COc2ccc(Cl)cc2)n1Cc1ccco1)c1ccccc1F,6.8,-5.5,-2.2,98.4,-3.1,44.0*,33.6,ATG4B conf=56.6*
Cc1ccc(-c2[nH]nc3c2C(c2ccc(OC(=O)N4CCOCC4)cc2)C(C#N)=C(N)O3)cc1 (stereo not drawn),2.1,-9.8,-2.1,nt,nt,43.1*,42.4,ATG4B conf=77.8*
O=C(Nc1ccc(S(=O)(=O)Nc2nccs2)cc1)c1cccc(N2C(=O)c3ccccc3C2=O)c1,3.0,-5.4,0.2,105.9,0.3,13.3,nt,
Cc1cccc(O)c1C,-4.9,nt,1.5,102.8,nt,-24.7,nt,
CCOCCCNCC(=O)NC1(C)C2CCC(C2)C1(C)C (stereo not drawn),9.0,-4.3,0.7,88.3,-2.4,-13.1,nt,
CC(C)c1ccc(NC2CCCN(C(=O)c3n[nH]c4c3CCC4)C2)cc1 (stereo not drawn),-27.4,-7.3,0.3,100.8,8.6,55.5*,43.5,ATG4B conf=60.0*
Cc1cccc(-n2c(CCc3ccccc3)nnc2SCC(=O)c2ccccc2)c1,5.9,-9.9,-6.6,103.2,-2.8,72.4*,75.4*,
CCCCC(CC)CN=C(N)NC(N)=NCCCCCCN=C(N)NC(N)=NCC(CC)CCCC (stereo not drawn),-7.5,nt,-23.2,134.0,nt,69.5*,23.3,ATG4B conf=14.3
O=C(Nc1nc(-c2ccc(Cl)cc2)cs1)NC1CCCCC1,-4.3,-4.5,-4.0,102.6,-0.1,64.3*,73.5*,
C=CCc1cc(Cl)ccc1OCCOCCNC(C)CC (stereo not drawn),-5.2,-1.4,-2.4,nt,6.1,-8.2,nt,
CC(=O)c1ccc(NC(=O)CN2C(=O)NC(C)(c3ccc4c(c3)OCCO4)C2=O)cc1 (stereo not drawn),-1.5,-4.9,0.2,100.0,0.0,-0.3,nt,

# Screening results (PubChem)
